Results as given in PubChem BioAssay (EPA / NIEHS).
Records with an inconclusive call do not appear. Active and inactive are the calls of the source. How the source made its calls: active means hit-call score of the fitted dose curve at least 0.9, where 1 is the maximum; inconclusive means response in the unintended direction; inactive means score below 0.9.

How the values were obtained:
[1] = TOX21_p53_BLA_p2_viability: Viability Assessment in the Tox21 HCT-116 p53 Agonism Beta-lactamase Assay, Phase 2 (AID 2283591);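 further: compound exposure lasted 16 h at 37 °C; actives lower the ATP signal meaning cytotoxicity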
Outline: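 HCT116 p53-bla cells, 4000/well, dosed after 5 h plating (217-fold dilution of DMSO stocks) and incubated 16 h at 37C. Viability taken as cellular ATP by CellTiter-Glo luminescence after 30 min RT; signal loss marks cytotoxicity.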

[2] = biological target: Cellular tumor antigen p53 (Homo sapiens) (UniProt P04637); assay: TOX21_p53_BLA_p2_ratio: Tox21 HCT-116 p53 Agonism Beta-lactamase Assay, Ratio, Phase 2 (AID 2283592)
Outline: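 DMSO-normalized, positive-direction endpoint derived from the 460 nm/530 nm FRET ratio in HCT116 p53 beta-lactamase reporter cells exposed 16 h at 37C and loaded with CCF4-AM for 2 h.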

[3] = TOX21_p53_BLA_p3_viability: Viability Assessment in the Tox21 HCT-116 p53 Agonism Beta-lactamase Assay, Phase 3 (AID 2283593);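 further: cells exposed to compound for 16 h before reading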
Outline: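 HCT116 cells, 4000/well, dosed 5 h after plating by pin transfer (217-fold dilution from DMSO stock) and incubated 16 h at 37C, 5% CO2. Viability read as ATP luminescence with CellTiter-Glo after 30 min at room temperature.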

[4] = TOX21_p53_BLA_p4_viability: Viability Assessment in the Tox21 HCT-116 p53 Agonism Beta-lactamase Assay, Phase 4 (AID 2283597);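 further: hits lower the luminescence signal meaning cytotoxicity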
Outline: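 In this multiplexed secondary endpoint, HCT116 cells (4000 per well, compound at 5 h, 16 h treatment) received CellTiter-Glo after the beta-lactamase read. Luminescence after 30 min RT reflects ATP, and falling signal marks cytotoxicity.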

[5] = biological target: Cellular tumor antigen p53 (Homo sapiens) (UniProt P04637); assay: TOX21_p53_BLA_p5_ratio: Tox21 HCT-116 p53 Agonism Beta-lactamase Assay, Ratio, Phase 5 (AID 2283599)
Outline: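 HCT-116 p53-bla cells (4000/well) plated 5 h, dosed with compound (217-fold DMSO dilution) for 16 h at 37 C; CCF4-AM substrate 2 h at room temperature. Activity is the 460/530 nm emission ratio (405 nm excitation), fitted in gain-of-signal direction versus DMSO.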

[6] = TOX21_p53_BLA_p5_viability: Viability Assessment in the Tox21 HCT-116 p53 Agonism Beta-lactamase Assay, Phase 5 (AID 2283600)
Outline: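 Here cell health was gauged by ATP levels in wells holding 4000 cells, each treated 16 h with DMSO-delivered compounds at 217-fold dilution; reduced luminescence marked toxicity.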

[7] = biological target: Cellular tumor antigen p53 (Homo sapiens) (UniProt P04637); assay: TOX21_p53_BLA_p3_ratio: Tox21 HCT-116 p53 Agonism Beta-lactamase Assay, Ratio, Phase 3 (AID 2283596)
Outline: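 Cells were seeded at 4000/well, rested 5 h at 37C, then dosed with DMSO compound solutions (217-fold dilution) for 16 h. CCF4-AM substrate was loaded for 2 h at room temperature, and the 460/530 nm emission ratio was fitted for gain of signal versus DMSO.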

[8] = biological target: Cellular tumor antigen p53 (Homo sapiens) (UniProt P04637); assay: TOX21_p53_BLA_p4_ratio: Tox21 HCT-116 p53 Agonism Beta-lactamase Assay, Ratio, Phase 4 (AID 2283601)
Outline: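 HCT-116 p53 beta-lactamase reporter cells (4000/well) preincubated 5 h, then compound (217-fold dilution of DMSO stock) for 16 h at 37C. CCF4-AM substrate added 2 h at room temperature; 460/530 nm emission ratio fitted upward versus DMSO.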

Measured: outcome

Sequence of Cellular tumor antigen p53 (Homo sapiens) (P04637 whole entry, looked up): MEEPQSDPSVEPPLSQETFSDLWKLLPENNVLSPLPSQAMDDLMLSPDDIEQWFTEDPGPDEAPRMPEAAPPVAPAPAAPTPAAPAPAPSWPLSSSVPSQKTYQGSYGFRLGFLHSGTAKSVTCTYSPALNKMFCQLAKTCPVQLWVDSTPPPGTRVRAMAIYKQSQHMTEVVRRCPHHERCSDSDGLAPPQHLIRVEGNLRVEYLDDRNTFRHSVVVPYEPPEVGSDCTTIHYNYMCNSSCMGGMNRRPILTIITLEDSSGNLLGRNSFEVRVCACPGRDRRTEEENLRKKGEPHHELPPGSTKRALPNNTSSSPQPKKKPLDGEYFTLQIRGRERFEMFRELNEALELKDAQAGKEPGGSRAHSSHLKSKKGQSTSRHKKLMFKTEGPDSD

C[N+](C)(CCCCCC[N+](C)(C)C1c2ccccc2-c2ccccc21)C1c2ccccc2-c2ccccc21
inactive: [1] | [2] | [3] | [4]

C[C@H]1C[C@H]2[C@@H]3CCC4=CC(=O)C=C[C@]4(C)[C@H]3C(=O)C[C@]2(C)[C@@]1(O)C(=O)CO
inactive: [1] | [2] | [3] | [4] | [5]

CC[N+]1(CC)CCC(=C(c2ccccc2)c2ccccc2)C1C (centres undefined)
not listed: [7] | [8]
inactive: all other assays above

O=C(CCN1CCN2CCCC2C1)N1c2ccccc2Sc2ccc(Cl)cc21 (centres undefined)
inactive: [1] | [2] | [3] | [4]

C=CCCC
not listed: [7] | [8]
inactive: all other assays above

OCCN1CCN(CC/C=C2/c3ccccc3Sc3ccc(Cl)cc32)CC1
inactive: [1] | [2] | [3] | [4]

CCCCCC1Nc2cc(C(F)(F)F)c(S(N)(=O)=O)cc2S(=O)(=O)N1 (centres undefined)
inactive: [1] | [2] | [3] | [4] | [5]

O=c1[nH]cnc2[nH]cc(CN3CCCCC3)c12
not listed: [7] | [8]
inactive: all other assays above

O=C(O)C=CC(=O)Nc1ccc(S(=O)(=O)Nc2nccs2)cc1
inactive: [1] | [2] | [3] | [4]

CCCCCCCCCCC(=O)O
not listed: [7] | [8]
inactive: all other assays above

CC1=C(O)C(=O)OC1C (centres undefined)
not listed: [7] | [8]
inactive: all other assays above

O=C1C2CC3CC1CC(O)(C3)C2
inactive: [1] | [2] | [3] | [7] | [8]

CCCC(CCC)C(N)=O
inactive: [1] | [2] | [3] | [7] | [8]

CCCCCC=CCC=CCCCCCCCC(=O)OCC
inactive: [1] | [2] | [3] | [4]

CCCCCSCCCCC
not listed: [7] | [8]
inactive: all other assays above

CC(C)CN(C[C@@H](OP(=O)(O)O)[C@H](Cc1ccccc1)NC(=O)O[C@H]1CCOC1)S(=O)(=O)c1ccc(N)cc1
inactive: [1] | [2] | [3] | [4] | [5]

NC(=S)NS(=O)(=O)c1ccc(N)cc1
not listed: [7] | [8]
inactive: all other assays above

CC(C)(COP(=O)(O)OP(=O)(O)OC[C@H]1O[C@@H](n2cnc3c(N)ncnc32)[C@H](O)[C@@H]1OP(=O)(O)O)C(O)C(=O)NCCC(=O)NCCS (some centres undefined)
not listed: [7] | [8]
inactive: all other assays above

O=C(O[C@H]1CN2CCC1CC2)N1CCc2ccccc2[C@@H]1c1ccccc1
not listed: [7]
inactive: all other assays above

CCOC(=O)[C@H](CCc1ccccc1)N[C@@H](C)C(=O)N1CCC[C@H]1C(=O)O
not listed: [7] | [8]
inactive: all other assays above

C=CCOc1c(Br)cc(C(C)(C)c2cc(Br)c(OCC=C)c(Br)c2)cc1Br
not listed: [7] | [8]
inactive: all other assays above

CC(C)OCC1CO1 (centres undefined)
inactive: [1] | [2] | [3] | [4] | [5]

Nc1cc(S(=O)(=O)O)ccc1S(=O)(=O)O
inactive: [1] | [2] | [3] | [4]

O=C(O)COc1ccc(C(=O)c2cccs2)c(Cl)c1Cl
not listed: [7]
inactive: all other assays above

COc1ccc(CNCC(O)COc2ccc3[nH]c(=O)ccc3c2)cc1OC (centres undefined)
not listed: [7]
inactive: all other assays above

NCCCC[C@H](NC(=O)[C@@H]1CCCN1C(=O)[C@@H]1CSSC[C@H](N)C(=O)N[C@@H](Cc2ccccc2)C(=O)N[C@@H](Cc2ccccc2)C(=O)N[C@@H](CCC(N)=O)C(=O)N[C@@H](CC(N)=O)C(=O)N1)C(=O)NCC(N)=O
not listed: [7]
inactive: all other assays above

CC(C)(C)NC[C@H](O)COc1ccccc1C1CCCC1
not listed: [7]
inactive: all other assays above

Clc1ccc2c(c1)CCc1cccnc1C2=C1CCNCC1
not listed: [7]
inactive: all other assays above

CC(C)OC(=O)C(C)N(C(=O)c1ccccc1)c1ccc(F)c(Cl)c1 (centres undefined)
not listed: [7]
inactive: all other assays above

Oc1ccccc1C=NCc1ccccc1
not listed: [7]
inactive: all other assays above

CC(=O)NO
not listed: [7]
inactive: all other assays above

C[N+]1(C)CCC(OC(=O)C(O)(c2ccccc2)C2CCCC2)C1 (centres undefined)
not listed: [7]
inactive: all other assays above
